Experiment [1] can be described thus: rapamycin-like changes in RPL19A-GFP expression – cell-based, S. cerevisiae, multiplex flow cytometry, primary screen (AID 1862; in the data active = percent of DMSO control GFP below about 86%;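 also: lower values mimic rapamycin by blocking the RPL19A rise seen in DMSO cells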). To be noted: S. cerevisiae RPL19A-GFP strain, flow cytometry fluorescence, 3 h; at 10 µM; stronger effect = lower value.
Experiment [2] in a line: TOR pathway GLN3 branch reporter MEP2-GFP changes – S. cerevisiae, multiplex flow cytometry, primary screen (AID 1867;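 active = GFP response, as percent of the DMSO control, above the screen-wide mean plus 3 SD, about 139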;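 also: median GFP channel fluorescence of barcode-gated MEP2-GFP cells measured by flow cytometry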). Particulars: S. cerevisiae MEP2-GFP strain, 3 h, at 10 µM, stronger effect = higher value. (In general: A flow cytometer gives signals particle by particle.)
A short description of experiment [3]: TOR pathway RTG branch CIT2 reporter changes – S. cerevisiae, GFP fusion, multiplex flow cytometry, primary screen (AID 1870;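 active = percent response above a set limit, the screen-wide mean plus 3 SD, cut at about 130% in these data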;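 also: barcoded CIT2-GFP strain pooled with four other GFP strains with rapamycin as positive control; median GFP fluorescence per well over plate mean of DMSO wells so 100% = DMSO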). To be noted: S. cerevisiae CIT2-GFP expression, 3 h, at 10 µM, stronger effect = higher value.
Experiment [4] can be described thus: TOR pathway LAP4-GFP level changes – S. cerevisiae, multiplex flow cytometry, primary screen (AID 1873;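 active = GFP signal, as percent of the solvent control, above the screen mean plus 3 SD, about 149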). To be noted: S. cerevisiae LAP4-GFP expression, 3 h, at 10 µM, stronger effect = higher value.
Experiment [5] in a line: yeast AGP1-GFP level changes, GLN3 branch – cell-based, multiplex flow cytometry, S. cerevisiae, primary screen (AID 1887;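 active = GFP signal above the screen-wide mean plus 3 SD, that is over about 124.5% of the solvent control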;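 also: AGP1-GFP fusion strain of S. cerevisiae within a five-strain barcoded multiplex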). Particulars: 3 h, at 10 µM, stronger effect = higher value.
Experiment [6] is described as follows: reduced mouse 2C T cell binding to pMHC/ICAM-1 vesicles – MLPCN validation set, flow cytometry, LFA-1/ICAM-1 modulator project, pilot screen (AID 2523;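 active = response below a set limit, under 55% cells CD8-positive and vesicle-bound, and CD8 cells' 90th-percentile brightness under 279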;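 as to vesicle binding response: mean PE anti-B7-1 fluorescence of CD8+ cells relative to row control; 100% = QL9-loaded vesicles with DMSO vehicle in the same plate row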). Particulars: 2C mouse CD8+ T cells, at 7 µM, stronger effect = lower value; double positive events: measured here: CD8+/vesicle+ event percentage.
Experiment [7] deals with Integrin beta-1 (Homo sapiens) + Integrin alpha-4 (Homo sapiens) (UniProt P13612+P05556). Nature of the experiment: alpha4beta1 integrin LIBS antibody binding reduction – U937 cells, HUTS-21 mAb, flow cytometry, validation set, VLA-4 allosteric modulator project, pilot screen (AID 2674;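 active = inhibition above 50%, about 3 SD of the validation set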;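 also: antibody binding induced by the VLA-4 ligand LDV present at three times its Kd; 0% = LDV ligand with antibody and no compound and 100% = antibody without LDV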). Particulars: HUTS-21 LIBS mAb binding, at 6.7 µM, stronger effect = higher value.
The nature of experiment [8]: calorie-restriction mimetic ROS inhibitors, yeast – validation compound set, pilot screen (AID 2706;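 active = superoxide response below 65% of plate, a cut near 3 SD across the whole screen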;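 also: yeast exposed to compound for one week at 30 degrees C before staining; 100% = mean of all compound wells on the same plate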). To be noted: S. cerevisiae aging, superoxide DHE fluorescence; at 10 µM; stronger effect = lower value.
For experiment [9], the target named is Beta-adrenergic receptor kinase 1 (Homo sapiens) (UniProt P25098). Briefly: GRK2 binders displacing RNA aptamer, biochemical, validation, human GRK2, bead flow cytometry (AID 488806;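 active = aptamer binding inhibition above 30%, about 3 SD of noise from non-fluorescent compounds; inactive = inhibition at or below 30%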). To be noted: bead-bound GRK2, FAM-aptamer displacement, at 10 µM, stronger effect = higher value.
The target of experiment [10] is Beta-2 adrenergic receptor (Homo sapiens) (UniProt P07550). Briefly: agonist-induced loss of surface beta2AR – cell-based, FAP fluorogen, flow cytometry, validation set, pilot screen (AID 504459;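 active = percent response above 42, roughly 3 SD of non-fluorescent test compounds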;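 also: agonist-driven loss of surface beta2AR via internalization measured by FAP dye flow cytometry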). Particulars: Am2.2-beta2AR cells, at 10 µM, stronger effect = higher value.
The target of experiment [11] is AP-2 complex subunit beta (Homo sapiens) (UniProt P63010). Nature of the experiment: beta-arrestin/AP2 interaction blockers – biochemical, validation set, GST-AP2 beads, flow cytometry, pilot screen (AID 504541;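 active = inhibition above 54%, about 3 SD of non-fluorescent compounds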;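 also: AP2 carries R879A mutation and is captured from E. coli lysate; bead-bound FITC arrestin peptide fluorescence measuring arrestin peptide binding to AP2; 0% = DMSO wells and 100% = excess unlabeled arrestin peptide control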). Particulars: FITC arrestin peptide, at 10 µM, stronger effect = higher value.
Experiment [12] can be described thus: cytosolic pH regulators acting via V-ATPase – S. cerevisiae, pHLuorin, HTS validation (AID 504600; in the data active = response above about 15%;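 also: plate controls were DMSO for no effect and reference compound for full effect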). Particulars: V-ATPase proton transport, at 10 µM, stronger effect = higher value.
For experiment [13], the system named is anti-desmoglein-3 scFv antibody binding to human DSG3. Nature of the experiment: blockers of pathogenic pemphigus antibody–desmoglein-3 binding – biochemical, validation compound set, bead-based, flow cytometry, pilot screen (AID 588368;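 active = binding below the plate cutoff, the plate median minus 3 SD, with a reading above zero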;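 also: signal is the median channel fluorescence of bead-bound GFP antibody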). Particulars: Protein G beads, DSG3-Fc, scFv-GFP binding, at 10 µM, stronger effect = lower value.
Experiment [14] concerns Botulinum neurotoxin type F light chain protease (Clostridium botulinum). Briefly: Clostridium botulinum type F light chain protease inhibitors, microsphere substrate cleavage, validation (AID 588459). To be noted: multiplex microsphere protease substrate cleavage assay, flow cytometry; at 10 µM; stronger effect = higher value.
Experiment [15] addresses Botulinum neurotoxin type A (Clostridium botulinum) (UniProt P0DPI0). Nature of the experiment: BoNT/A light chain protease inhibitors, biochemical, multiplex microsphere flow cytometry, validation set (AID 588460). Particulars: at 10 µM, stronger effect = higher value.
Experiment [16] has as its target Lethal factor (Bacillus anthracis) (UniProt P15917). Briefly: Bacillus anthracis lethal factor inhibition, microsphere flow cytometry protease assay, validation at 10 µM (AID 588461). Particulars: multiplex microsphere protease cleavage assay, stronger effect = higher value.
Experiment [17] in a line: Nile Red efflux blockade in pump-expressing yeast – validation compound set, multiplex, phenotypic, pilot screen (AID 588506;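 active = efflux inhibition above 0.42, the validation set average plus 4 SD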;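 also: Nile Red retained in cells so higher fluorescence means more efflux inhibition; 0 = negative control wells and 1 = enniatin B 25 µM full block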). Particulars: S. cerevisiae pump-expressing triplex, Nile Red efflux flow cytometry; at 10 µM; stronger effect = higher value.
Experiment [18] deals with ATP-binding cassette sub-family B member 6 (Homo sapiens) (UniProt Q9NP58). Nature of the experiment: blockers of ABCB6-driven porphyrin uptake – K562-ABCB6 cells, flow cytometry, validation set, pilot screen (AID 588550;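 active = inhibition above the screen-wide mean plus 3 SD, about 51%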;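 also: 0% = DMSO wells and 100% = benzethonium chloride 70 µM positive control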). To be noted: K562-ABCB6 porphyrin accumulation, 1 h, at 10 µM, stronger effect = higher value.
A short description of experiment [19]: AML differentiation inducers, ER-HoxA9 marrow cells – cell-based, GFP/MAC1 double positive, flow cytometry, validation set, primary screen (AID 588685;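 active = differentiation response of at least 50%, scaled between solvent and reference control, from cells with both markers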;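 also: compound exposure lasts four days before antibody staining and flow analysis; 0% = DMSO wells and 100% = 5 µM fulvestrant positive control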). Particulars: stronger effect = higher value.

Results filed as inconclusive are left out. The source made the active and inactive calls. Unless noted, no rule for the calls is given here.

Sequence of ATP-binding cassette sub-family B member 6 (Homo sapiens) (Q9NP58 whole entry, looked up): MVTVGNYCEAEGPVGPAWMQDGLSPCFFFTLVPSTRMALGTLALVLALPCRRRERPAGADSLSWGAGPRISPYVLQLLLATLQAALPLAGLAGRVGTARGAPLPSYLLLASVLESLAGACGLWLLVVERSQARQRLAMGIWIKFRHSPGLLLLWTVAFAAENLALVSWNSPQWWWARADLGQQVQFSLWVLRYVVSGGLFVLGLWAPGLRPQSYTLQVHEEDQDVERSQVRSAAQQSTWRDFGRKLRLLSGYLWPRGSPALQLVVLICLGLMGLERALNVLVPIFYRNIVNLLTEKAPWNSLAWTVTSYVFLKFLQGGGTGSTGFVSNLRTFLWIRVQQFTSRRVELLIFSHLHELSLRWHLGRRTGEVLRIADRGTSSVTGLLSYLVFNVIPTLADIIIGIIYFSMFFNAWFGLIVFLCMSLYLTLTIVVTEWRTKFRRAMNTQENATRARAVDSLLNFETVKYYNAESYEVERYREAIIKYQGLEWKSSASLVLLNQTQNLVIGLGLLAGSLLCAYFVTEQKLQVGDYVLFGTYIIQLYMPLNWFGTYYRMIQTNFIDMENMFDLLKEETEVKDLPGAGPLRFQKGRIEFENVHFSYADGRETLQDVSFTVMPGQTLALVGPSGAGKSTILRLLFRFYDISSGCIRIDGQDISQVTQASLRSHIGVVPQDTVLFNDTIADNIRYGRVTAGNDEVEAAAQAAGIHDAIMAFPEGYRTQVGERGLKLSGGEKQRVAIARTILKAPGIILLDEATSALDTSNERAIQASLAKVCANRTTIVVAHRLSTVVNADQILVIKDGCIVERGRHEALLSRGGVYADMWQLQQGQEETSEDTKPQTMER
Sequence of AP-2 complex subunit beta (Homo sapiens) (P63010 whole entry, looked up, one chain of several): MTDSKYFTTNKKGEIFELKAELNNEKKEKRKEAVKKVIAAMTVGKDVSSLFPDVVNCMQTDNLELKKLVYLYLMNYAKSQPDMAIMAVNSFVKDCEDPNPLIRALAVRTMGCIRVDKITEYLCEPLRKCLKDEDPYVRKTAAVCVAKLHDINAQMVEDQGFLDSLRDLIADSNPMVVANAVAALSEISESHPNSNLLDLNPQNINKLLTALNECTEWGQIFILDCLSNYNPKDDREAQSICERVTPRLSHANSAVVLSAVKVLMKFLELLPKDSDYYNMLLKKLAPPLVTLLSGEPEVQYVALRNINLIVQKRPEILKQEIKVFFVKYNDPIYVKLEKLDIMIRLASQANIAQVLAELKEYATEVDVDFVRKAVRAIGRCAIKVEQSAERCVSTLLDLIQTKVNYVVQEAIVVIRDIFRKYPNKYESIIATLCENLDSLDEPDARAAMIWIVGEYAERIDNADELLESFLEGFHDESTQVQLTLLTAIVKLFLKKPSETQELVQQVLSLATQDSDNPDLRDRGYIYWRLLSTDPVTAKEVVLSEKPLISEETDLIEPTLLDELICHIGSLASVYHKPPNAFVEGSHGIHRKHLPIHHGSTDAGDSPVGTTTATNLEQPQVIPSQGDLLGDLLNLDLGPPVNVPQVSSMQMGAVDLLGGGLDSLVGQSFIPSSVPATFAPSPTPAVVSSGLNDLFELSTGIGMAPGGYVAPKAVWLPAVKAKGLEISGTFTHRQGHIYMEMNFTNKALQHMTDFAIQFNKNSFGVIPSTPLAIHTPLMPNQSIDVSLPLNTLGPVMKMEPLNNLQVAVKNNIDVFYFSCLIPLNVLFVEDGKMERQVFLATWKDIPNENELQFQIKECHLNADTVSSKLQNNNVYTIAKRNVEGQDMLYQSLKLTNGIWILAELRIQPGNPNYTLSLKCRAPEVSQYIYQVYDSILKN
Sequence of Integrin beta-1 (Homo sapiens) + Integrin alpha-4 (Homo sapiens) (P05556 whole entry, looked up): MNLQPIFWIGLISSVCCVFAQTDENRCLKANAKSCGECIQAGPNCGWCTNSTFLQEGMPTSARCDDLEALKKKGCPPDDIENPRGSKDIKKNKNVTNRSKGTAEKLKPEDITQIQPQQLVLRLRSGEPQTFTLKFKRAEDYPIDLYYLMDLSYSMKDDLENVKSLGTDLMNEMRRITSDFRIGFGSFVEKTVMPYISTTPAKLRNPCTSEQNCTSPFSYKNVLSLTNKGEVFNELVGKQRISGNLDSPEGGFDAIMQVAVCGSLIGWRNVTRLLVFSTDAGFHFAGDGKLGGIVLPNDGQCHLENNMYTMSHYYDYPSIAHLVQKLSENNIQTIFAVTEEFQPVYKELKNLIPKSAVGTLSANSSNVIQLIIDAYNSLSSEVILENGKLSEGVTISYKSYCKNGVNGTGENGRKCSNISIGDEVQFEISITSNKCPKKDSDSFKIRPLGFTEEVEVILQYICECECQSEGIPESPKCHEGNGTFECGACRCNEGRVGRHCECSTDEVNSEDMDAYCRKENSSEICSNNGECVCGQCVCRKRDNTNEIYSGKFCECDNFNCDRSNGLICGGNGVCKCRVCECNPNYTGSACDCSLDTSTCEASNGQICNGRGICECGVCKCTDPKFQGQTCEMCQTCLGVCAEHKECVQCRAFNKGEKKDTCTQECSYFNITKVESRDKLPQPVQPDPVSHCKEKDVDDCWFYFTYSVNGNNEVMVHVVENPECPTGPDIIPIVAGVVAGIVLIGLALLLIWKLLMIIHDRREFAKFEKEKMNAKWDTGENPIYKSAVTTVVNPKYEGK
Sequence of Integrin beta-1 (Homo sapiens) + Integrin alpha-4 (Homo sapiens) (P13612 whole entry, looked up): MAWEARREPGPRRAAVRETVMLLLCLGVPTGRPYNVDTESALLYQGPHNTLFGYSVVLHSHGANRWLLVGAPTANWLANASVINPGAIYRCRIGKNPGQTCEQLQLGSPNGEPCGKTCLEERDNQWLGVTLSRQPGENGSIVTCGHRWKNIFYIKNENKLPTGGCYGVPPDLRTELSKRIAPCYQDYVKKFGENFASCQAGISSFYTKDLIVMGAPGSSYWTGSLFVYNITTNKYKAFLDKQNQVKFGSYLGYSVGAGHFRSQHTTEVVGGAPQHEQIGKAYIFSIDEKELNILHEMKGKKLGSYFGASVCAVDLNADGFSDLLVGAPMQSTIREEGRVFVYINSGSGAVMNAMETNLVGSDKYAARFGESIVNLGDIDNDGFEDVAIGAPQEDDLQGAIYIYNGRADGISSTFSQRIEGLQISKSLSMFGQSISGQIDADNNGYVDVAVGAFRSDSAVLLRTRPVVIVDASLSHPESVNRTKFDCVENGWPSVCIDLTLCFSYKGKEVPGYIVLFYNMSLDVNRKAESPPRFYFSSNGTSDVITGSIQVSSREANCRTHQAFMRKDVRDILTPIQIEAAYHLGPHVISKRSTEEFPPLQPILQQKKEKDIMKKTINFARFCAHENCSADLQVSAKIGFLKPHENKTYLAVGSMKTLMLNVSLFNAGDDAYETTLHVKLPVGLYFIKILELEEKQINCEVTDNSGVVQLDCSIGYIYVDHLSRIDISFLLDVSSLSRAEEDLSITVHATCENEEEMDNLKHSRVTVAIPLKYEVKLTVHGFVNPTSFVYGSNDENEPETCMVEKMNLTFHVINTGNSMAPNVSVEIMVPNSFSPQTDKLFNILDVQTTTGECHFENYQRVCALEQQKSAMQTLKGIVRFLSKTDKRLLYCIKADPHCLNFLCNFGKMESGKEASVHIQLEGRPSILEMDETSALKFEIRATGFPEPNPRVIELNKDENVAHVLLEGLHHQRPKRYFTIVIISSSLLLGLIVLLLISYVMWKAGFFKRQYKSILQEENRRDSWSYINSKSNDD
Sequence of Beta-adrenergic receptor kinase 1 (Homo sapiens) (P25098 whole entry, looked up): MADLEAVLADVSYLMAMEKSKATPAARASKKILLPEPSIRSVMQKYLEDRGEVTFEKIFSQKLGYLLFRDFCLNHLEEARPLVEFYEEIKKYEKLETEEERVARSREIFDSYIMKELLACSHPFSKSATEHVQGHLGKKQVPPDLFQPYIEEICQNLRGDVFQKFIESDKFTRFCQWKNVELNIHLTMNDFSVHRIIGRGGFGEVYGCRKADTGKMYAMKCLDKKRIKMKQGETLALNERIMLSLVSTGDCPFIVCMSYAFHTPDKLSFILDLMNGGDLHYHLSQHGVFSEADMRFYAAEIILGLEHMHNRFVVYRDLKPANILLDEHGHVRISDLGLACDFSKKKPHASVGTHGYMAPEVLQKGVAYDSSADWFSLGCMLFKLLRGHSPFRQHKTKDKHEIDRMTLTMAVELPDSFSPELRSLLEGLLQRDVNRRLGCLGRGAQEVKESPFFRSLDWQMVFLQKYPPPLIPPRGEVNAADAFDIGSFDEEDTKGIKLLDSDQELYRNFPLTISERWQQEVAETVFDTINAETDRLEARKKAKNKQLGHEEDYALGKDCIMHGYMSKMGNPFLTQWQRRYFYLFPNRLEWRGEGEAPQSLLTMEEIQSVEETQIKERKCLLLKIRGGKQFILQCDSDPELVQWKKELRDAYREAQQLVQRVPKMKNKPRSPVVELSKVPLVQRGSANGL
Sequence of Beta-2 adrenergic receptor (Homo sapiens) (P07550 whole entry, looked up): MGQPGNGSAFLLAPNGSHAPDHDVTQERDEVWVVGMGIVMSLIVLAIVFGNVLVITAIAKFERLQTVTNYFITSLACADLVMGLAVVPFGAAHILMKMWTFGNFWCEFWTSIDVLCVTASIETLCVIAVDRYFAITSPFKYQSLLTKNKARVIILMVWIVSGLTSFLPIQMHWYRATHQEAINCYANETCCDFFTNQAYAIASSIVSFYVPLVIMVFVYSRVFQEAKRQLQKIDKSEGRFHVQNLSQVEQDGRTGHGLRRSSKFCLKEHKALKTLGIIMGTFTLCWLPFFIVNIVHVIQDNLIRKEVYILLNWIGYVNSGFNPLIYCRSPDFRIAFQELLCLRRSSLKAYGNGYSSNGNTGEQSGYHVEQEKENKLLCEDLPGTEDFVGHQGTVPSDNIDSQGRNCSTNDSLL

By inhibition is commonly meant the change of the read-out against control, counted positive when it falls. For `OC1CCCCC1N1CCC(c2ccccc2)CC1` (stereo not given), the percent of DMSO control GFP in [1] was 92.8% (inactive). The GFP response vs DMSO in experiment [2] is 133% (inactive); in experiment [4], 70.4% (inactive). Besides, in [3], the percent response of DMSO control is 91.3% (inactive). The GFP response, % of DMSO in experiment [5] was 89.4% (inactive). Moreover, in experiment [6], the double positive events was 62.4%. For the same molecule, the vesicle binding response in experiment [6] was 171% (inactive). Moreover, the inhibition is 5.49% (inactive) in [7]; -5.17% (inactive) in experiment [11]; 8.9% (inactive) in experiment [14]; -1% (inactive) in experiment [15]; 6.3% (inactive) in experiment [16]; 15% (inactive) in experiment [18]. The superoxide response (% of plate) in experiment [8] is 110% (inactive). Moreover, in experiment [9], the aptamer binding inhibition is 3% (inactive). The values for the response in experiment [10] and in experiment [12] were -8.3% (inactive) and 2.23% (inactive), respectively. The binding (% of control) in [13] is 127% (inactive). For the same molecule, in experiment [17], the efflux inhibition (fraction of control) was 0.52 (active). Further, the differentiation response in experiment [19] was -1.64% (inactive).

With `C#CCN(C)C(C)Cc1ccccc1` (stereo not given), the percent of DMSO control GFP in [1] is 100% (inactive). The results for the GFP response vs DMSO in experiment [2] and in [4] were 108% (inactive) and 88.7% (inactive), respectively. Further, the percent response of DMSO control in experiment [3] was 104% (inactive). Further, the GFP response, % of DMSO in [5] was 102% (inactive). Besides, in [6], the double positive events turned out to be 62.5%. The vesicle binding response in [6] was 225% (inactive). The inhibition in [7] is 1.62% (inactive); in experiment [11], -6.88% (inactive); in [14], -1% (inactive); in experiment [15], -0.6% (inactive); in [16], 3.9% (inactive); in [18] it was -12% (inactive). Moreover, the superoxide response (% of plate) in [8] was 97.6% (inactive). The aptamer binding inhibition in experiment [9] was 3% (inactive). Moreover, the response in [10] was -1.41% (inactive); in experiment [12], 3.03% (inactive). The binding (% of control) in [13] was 97.2% (inactive). Besides, in experiment [17], the efflux inhibition (fraction of control) was -0.1 (inactive). Also, the differentiation response in experiment [19] is 15.9% (inactive).

For `CCN(CC)CCOC(=O)C(O)(c1ccccc1)c1ccccc1`, the percent of DMSO control GFP in experiment [1] is 102% (inactive). The GFP response vs DMSO in experiment [2] was 108% (inactive); in experiment [4] it was 92.6% (inactive). Further, the percent response of DMSO control in experiment [3] was 96.5% (inactive). For the same molecule, the GFP response, % of DMSO in experiment [5] was 94.5% (inactive). This molecule also came in with a double positive events in [6] of 62%. In [6], the vesicle binding response is 152% (inactive). Besides, the inhibition in [7] is 2.93% (inactive); in experiment [11], 0.48% (inactive); in [14], -2% (inactive); in experiment [15], -0.9% (inactive); in experiment [16], -5.6% (inactive); in [18] it was -101% (inactive). The superoxide response (% of plate) in experiment [8] is 90.4% (inactive). The aptamer binding inhibition in experiment [9] was 2% (inactive). The response in [10] is 10.4% (inactive); in experiment [12], -1.11% (inactive). The binding (% of control) in experiment [13] is 108% (inactive). The efflux inhibition (fraction of control) in experiment [17] was -0.095 (inactive). Further, in experiment [19], the differentiation response was 7.13% (inactive).

Regarding `O=c1c2ccccc2nc(/C=C/c2ccc3c(c2)OCO3)n1-c1ccccc1`, the percent of DMSO control GFP in [1] was 102% (inactive). The results for the GFP response vs DMSO in [2] and in [4] were 105% (inactive) and 110% (inactive), respectively. For the same molecule, in experiment [3], the percent response of DMSO control is 100% (inactive). For the same molecule, the GFP response, % of DMSO in [5] is 98.9% (inactive). The molecule further showed a double positive events in [6] of 59.9%. Besides, the vesicle binding response in [6] is 140% (inactive). For the same molecule, the inhibition in [7] is 1.44% (inactive); in [11], -1.43% (inactive); in experiment [14], -0.7% (inactive); in experiment [15], 0.6% (inactive); in experiment [16], -5% (inactive); in experiment [18], 0% (inactive). In experiment [8], the superoxide response (% of plate) is 90.1% (inactive). Also, the aptamer binding inhibition in experiment [9] is 4% (inactive). In addition, the response in experiment [10] was -4.14% (inactive); in [12], -7.21% (inactive). Also, in [13], the binding (% of control) was 106% (inactive). Also, the efflux inhibition (fraction of control) in experiment [17] was 0.33 (inactive). Also, the differentiation response in experiment [19] was 7.82% (inactive).

The values above are taken from PubChem BioAssay.
